Screening data (PubChem BioAssay)
An excerpt weighted towards active compounds, which were near 27% of everything screened.
CYP2C19 inhib – blocks human cytochrome P450 2C19; P33261; CYP2C19 Supersomes, luciferin-H EGE luminescence, 30 min; inhibition, % at 5 µM; 96,000 tested, 21% active; AID 778;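 active means CYP2C19 inhibition above a set limit at 5 µM in the primary screen, cut at about 50% in these data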;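 further: plate controls were negative control wells for no effect and 2.5 mM tranylcypromine positive control for full effect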
Target sequence (P33261 whole entry, looked up): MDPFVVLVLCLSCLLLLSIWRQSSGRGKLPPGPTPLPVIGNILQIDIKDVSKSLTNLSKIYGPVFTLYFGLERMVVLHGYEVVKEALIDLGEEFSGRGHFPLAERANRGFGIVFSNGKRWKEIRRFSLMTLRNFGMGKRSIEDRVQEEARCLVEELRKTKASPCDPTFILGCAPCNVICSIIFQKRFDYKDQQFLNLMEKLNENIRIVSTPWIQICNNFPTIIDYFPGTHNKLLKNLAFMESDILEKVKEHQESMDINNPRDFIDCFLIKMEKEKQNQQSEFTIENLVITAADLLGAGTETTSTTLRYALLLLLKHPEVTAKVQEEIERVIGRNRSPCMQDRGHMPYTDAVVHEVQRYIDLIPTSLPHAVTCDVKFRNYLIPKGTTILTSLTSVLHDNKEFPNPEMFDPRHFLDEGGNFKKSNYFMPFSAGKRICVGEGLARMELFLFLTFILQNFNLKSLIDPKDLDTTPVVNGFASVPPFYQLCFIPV
CYP2C19 act – increases human CYP2C19 enzyme activity. recombinant CYP2C19, luciferin-H EGE luminescence; active compounds read high; 0 = fully inhibited enzyme, 1 = untreated enzyme. activation factor at 5 µM. 96,000 tested, under 10 active;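 active means activation factor of at least 2 at 5 µM in the primary screen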;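 further: 0 = wells with 2.5 mM tranylcypromine and 1 = vehicle-only wells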
sEH activator – activators of human soluble epoxide hydrolase. AID 717. 91,000 tested, 0.04% active. activation, % at 2 µM. purified human sEH enzymatic activity, activator screen; in the data active means activation above about 37%
CYP2C9 inhib – human CYP2C9 inhibition; inhibition, % at 5 µM; CYP2C9 Supersomes, luciferin-H conversion, luminescence; P11712; 96,000 tested, 20% active; AID 777;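 active means blocking of liver enzyme CYP2C9 beyond about 50% at 5 µM, limit read from the data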
sEH inhibitor – soluble epoxide hydrolase (human) inhibition; P34913; recombinant human sEH enzymatic activity assay; inhibition, % at 2 µM; 91,000 tested, 0.34% active; AID 707; in the data active means inhibition above about 80%
CYP2C9 activ – increases human cytochrome P450 2C9 activity; recombinant CYP2C9, luciferin-H conversion, luminescence; active compounds read high; factor 1 = untreated enzyme, 0 = blocked; activation factor at 5 µM; 96,000 tested, 1.4% active; AID 1024;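 active means activation factor of 2 or more for CYP2C9 at a 5 µM dose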;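 further: 0 = sulfaphenazole-blocked wells and 1 = vehicle-only wells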
The depositor's hits bear a star.

For COC(=O)C1C(=O)C2=C(CC1C)NC(C)=C(C(=O)OC1CCCC1)C2c1ccc(N(C)C)cc1 (stereo unspecified) the results were CYP2C19 inhib 54.1*, CYP2C19 act 0.5, sEH activator -0.5, CYP2C9 inhib 82.5*, sEH inhibitor 3.6 and CYP2C9 activ 0.2.
For COc1ccc(N2CCN(C(=O)c3ccc4c(c3)OCO4)CC2)cc1 the results were CYP2C19 inhib -1.2, CYP2C19 act 1, sEH activator -3.4, CYP2C9 inhib 12.7, sEH inhibitor 3.6 and CYP2C9 activ 0.9.
`COc1ccccc1-n1c(SCC(=O)NC2CCCCC2)nc2c(c1=O)SCC2` gave CYP2C19 inhib 12.0, CYP2C19 act 0.9, sEH activator -6.8, CYP2C9 inhib 2.3, sEH inhibitor 5.8 and CYP2C9 activ 1.
`Cc1csc(SCCn2c(N3CCN(c4ccccc4)CC3)nc3c2c(=O)[nH]c(=O)n3C)n1` gave CYP2C19 inhib 48.9, CYP2C19 act 0.5, sEH activator 10.6, CYP2C9 inhib 51.8*, sEH inhibitor -10.6 and CYP2C9 activ 0.5.
`COc1ccc(N2CCN(c3nc(NC(C)(C)C)nc(N4CCCCC4)n3)CC2)cc1` gave CYP2C19 inhib 17.1, CYP2C19 act 0.8, sEH activator -3.1, CYP2C9 inhib 46.1, sEH inhibitor 5.3 and CYP2C9 activ 0.5.
`O=C(COC(=O)c1ccncc1)NCc1ccccc1` gave CYP2C19 inhib 85.3*, CYP2C19 act 0.1, sEH activator 14.4, CYP2C9 inhib 64.8*, sEH inhibitor -14.4 and CYP2C9 activ 0.4.
For COc1ccc(Cn2nnnc2CN(Cc2cc3cc(C)ccc3[nH]c2=O)C2CCCC2)cc1 the results were CYP2C19 inhib 25.4, CYP2C19 act 0.7, sEH activator -1.0, CYP2C9 inhib 25.2, sEH inhibitor 0.0 and CYP2C9 activ 0.7.
Screening O=C(CN1C(=O)c2ccccc2C1=O)Nc1sc2c(c1C(=O)NCC1CCCO1)CCC2 (stereo unspecified) returned CYP2C19 inhib -9.4, CYP2C19 act 1.1, sEH activator 2.7, CYP2C9 inhib 7.9, sEH inhibitor -4.0 and CYP2C9 activ 0.9.
COc1cc(NC(=O)CSc2ccc3c(c2)OCCO3)cc(OC)c1OC was read as CYP2C19 inhib 25.5, CYP2C19 act 0.7, sEH activator 1.7, CYP2C9 inhib 18.9, sEH inhibitor -0.5 and CYP2C9 activ 0.8.
Screening Cc1cccc(-n2nc3c(c2NC(=O)c2ccc(Br)o2)CSC3)c1 returned CYP2C19 inhib -4.0, CYP2C19 act 1, sEH activator 3.4, CYP2C9 inhib 83.5*, sEH inhibitor -4.3 and CYP2C9 activ 0.2.
For O=C(NCc1ccc(N2CCCC2=O)cc1)Nc1cccc(Cl)c1 the results were CYP2C19 inhib 59.2*, CYP2C19 act 0.4, sEH activator -71.1, CYP2C9 inhib 72.5*, sEH inhibitor 72.2 and CYP2C9 activ 0.3.
COc1ccc2nc(Nc3nc(CSc4nnnn4-c4ccccc4)cc(=O)[nH]3)nc(C)c2c1 was read as CYP2C19 inhib 29.4, CYP2C19 act 0.7, sEH activator 14.2, CYP2C9 inhib 22.1, sEH inhibitor -11.7 and CYP2C9 activ 0.8.
Screening CC1(C)NC(=O)N(CCCCOc2ccc3ccccc3c2Cl)C1=O returned CYP2C19 inhib 95.3*, CYP2C19 act 0, sEH activator 8.1, CYP2C9 inhib -23.5, sEH inhibitor -5.8 and CYP2C9 activ 1.2.
Screening Cc1ccc2[nH]c(=O)c(CN(CCCO)S(=O)(=O)c3c(C)ccc4nsnc34)cc2c1 returned CYP2C19 inhib 2.9, CYP2C19 act 1, sEH activator -2.0, CYP2C9 inhib 65.1*, sEH inhibitor -0.5 and CYP2C9 activ 0.3.
For CCN(CC)S(=O)(=O)c1ccc(-c2nnc(SCc3nnc(-c4ccccc4)o3)o2)cc1 the results were CYP2C19 inhib 46.2, CYP2C19 act 0.5, CYP2C9 inhib 15.1 and CYP2C9 activ 0.8.
For O=C(c1ccc(F)cc1)c1cn[nH]c1-c1ccccc1O the results were CYP2C19 inhib 31.5, CYP2C19 act 0.7, sEH activator -6.2, CYP2C9 inhib 12.8, sEH inhibitor 7.4 and CYP2C9 activ 0.9.
COC(=O)CSc1nnc(-c2cccnc2)n1-c1cc(OC)cc(OC)c1 was read as CYP2C19 inhib 6.9, CYP2C19 act 0.9, sEH activator -0.5, CYP2C9 inhib 14.7, sEH inhibitor -2.7 and CYP2C9 activ 0.9.
`O=C(CN1C(=O)NC2(CCc3ccccc32)C1=O)c1ccc2c(c1)OCCO2` (stereo unspecified) gave CYP2C19 inhib 57.6*, CYP2C19 act 0.4, CYP2C9 inhib 95.7* and CYP2C9 activ 0.
For COc1cccc(NC2=NC3(CCCCC3)N=C(N)N2)c1 the results were CYP2C19 inhib -10.0, CYP2C19 act 1.1, sEH activator -1.4, CYP2C9 inhib -15.4, sEH inhibitor 4.1 and CYP2C9 activ 1.2.
O=C1c2cccnc2C(=O)N1c1cccc(-c2nc3ccccc3o2)c1 was read as CYP2C19 inhib 3.0, CYP2C19 act 1, sEH activator 10.4, CYP2C9 inhib -5.7, sEH inhibitor -6.3 and CYP2C9 activ 1.1.
`Cc1ccc(C)c(N2CCN(C(c3ccncc3)c3nnnn3Cc3ccccc3)CC2)c1` (stereo unspecified) gave CYP2C19 inhib 96.7*, CYP2C19 act 0, sEH activator 7.9, CYP2C9 inhib 93.0*, sEH inhibitor -7.8 and CYP2C9 activ 0.1.
Cc1n[nH]c(C)c1C(=O)CC1(O)C(=O)N(CCc2ccccc2)c2ccc(Cl)cc21 (stereo unspecified) was read as CYP2C19 inhib 99.3*, CYP2C19 act 0, sEH activator 1.5, CYP2C9 inhib 95.0*, sEH inhibitor -4.1 and CYP2C9 activ 0.1.
For CCC(C)(C)C1CCc2c(sc(NC(=O)c3ccoc3C)c2C(N)=O)C1 (stereo unspecified) the results were CYP2C19 inhib -4.1, CYP2C19 act 1, sEH activator 3.9, CYP2C9 inhib -16.3, sEH inhibitor -1.6 and CYP2C9 activ 1.2.
N/C(=N\OC(=O)c1ccc(Cl)c(Cl)c1)c1ccccn1 was read as CYP2C19 inhib 1.0, CYP2C19 act 1, sEH activator 2.7, CYP2C9 inhib -9.7, sEH inhibitor 0.4 and CYP2C9 activ 1.1.
CCC(C)C(=O)N1CCc2cc(-c3csc(N)n3)ccc21 (stereo unspecified) was read as CYP2C19 inhib 78.2*, CYP2C19 act 0.2, sEH activator -2.3, CYP2C9 inhib 70.2*, sEH inhibitor 2.5 and CYP2C9 activ 0.3.
`O=C(NCc1cccs1)c1ccc(CS(=O)(=O)c2ccc(Cl)cc2)o1` gave CYP2C19 inhib 52.0*, CYP2C19 act 0.5, sEH activator 12.8, CYP2C9 inhib 72.0*, sEH inhibitor -13.9 and CYP2C9 activ 0.3.
For Cc1cccc(OC(=O)C2C(c3ccccc3)C(C(=O)O)C2c2ccccc2)c1 (stereo unspecified) the results were CYP2C19 inhib 10.0, CYP2C19 act 0.9, sEH activator -13.9, CYP2C9 inhib 59.3*, sEH inhibitor 11.9 and CYP2C9 activ 0.4.
Screening COCc1nc2ccccc2n1Cc1ccccc1 returned CYP2C19 inhib 79.3*, CYP2C19 act 0.2, sEH activator 2.2, CYP2C9 inhib 32.1, sEH inhibitor -3.2 and CYP2C9 activ 0.7.
O=C(COn1nnc2ccccc21)NCC1CCCCC1 was read as CYP2C19 inhib 55.2*, CYP2C19 act 0.4, sEH activator -3.4, CYP2C9 inhib 5.1, sEH inhibitor 6.5 and CYP2C9 activ 0.9.
Screening Cc1cc2oc(=O)cc(CN3CCN(C/C=C/c4ccccc4)CC3)c2cc1O returned CYP2C19 inhib 45.3, CYP2C19 act 0.5, sEH activator 8.1, CYP2C9 inhib 83.9*, sEH inhibitor -9.3 and CYP2C9 activ 0.2.
